Only some compounds are listed: those with a hit (about 2.7% of all), similar ones and a draw of the others.
PAFAH2 FP inh: PAFAH2 (human) inhibition | Q99487 | recombinant PAFAH2, FP-rhodamine activity probe, fluorescence polarization | inhibition, % at 3.39 µM | 340,000 compounds, 0.99% hits | AID 492956;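 active = inhibition above the mean over all tested compounds plus 3 SD, cut at about 30% in these data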;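 note: inhibitors block probe labeling of enzyme so polarization drops; 0% = enzyme with DMSO and 100% = wells lacking PAFAH2 protein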
pPAFAH FP inh: pPAFAH (human) enzyme inhibition | recombinant pPAFAH, FP-rhodamine probe fluorescence polarization | inhibition, % at 3.39 µM | 330,000 compounds, 1.5% hits | AID 463082;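 active = inhibition above the mean inhibition across the screen plus 3 SD, cut at about 25% in these data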;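 note: inhibitors block binding of the rhodamine activity-based probe so polarization drops; 0% = enzyme with DMSO and 100% = wells lacking pPAFAH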
Target sequence (Q13093 whole entry, looked up): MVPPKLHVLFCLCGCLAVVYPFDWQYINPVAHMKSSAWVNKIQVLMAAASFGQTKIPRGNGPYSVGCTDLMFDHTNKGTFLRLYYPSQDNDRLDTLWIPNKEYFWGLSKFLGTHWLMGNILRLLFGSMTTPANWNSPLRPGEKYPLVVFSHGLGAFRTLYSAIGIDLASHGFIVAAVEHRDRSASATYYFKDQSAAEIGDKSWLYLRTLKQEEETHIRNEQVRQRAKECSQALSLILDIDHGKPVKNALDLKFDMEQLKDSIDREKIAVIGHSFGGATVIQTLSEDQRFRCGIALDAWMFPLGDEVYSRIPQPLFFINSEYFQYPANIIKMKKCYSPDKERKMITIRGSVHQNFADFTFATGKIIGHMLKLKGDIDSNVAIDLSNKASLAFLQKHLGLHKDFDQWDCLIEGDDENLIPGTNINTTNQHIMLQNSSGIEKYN
PAFAH1B2 FP inh: PAFAH1B2 (human) inhibition | recombinant PAFAH1B2, FP-rhodamine activity probe, fluorescence polarization | inhibition, % at 3.39 µM | 340,000 compounds, 1.2% hits;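 active = inhibition above the mean of all tested compounds plus 3 SD, cut at about 24% in these data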;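 note: 0% = enzyme with DMSO and 100% = wells lacking PAFAH1B2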
Target sequence (P68402 whole entry, looked up): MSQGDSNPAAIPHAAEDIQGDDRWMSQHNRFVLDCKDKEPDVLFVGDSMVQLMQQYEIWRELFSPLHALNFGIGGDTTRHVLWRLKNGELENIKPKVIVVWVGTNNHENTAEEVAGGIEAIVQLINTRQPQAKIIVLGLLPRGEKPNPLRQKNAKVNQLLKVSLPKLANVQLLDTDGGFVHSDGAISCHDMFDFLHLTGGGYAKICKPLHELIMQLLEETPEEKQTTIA
TCR-CD3 inh: human TCR-CD3 binding inhibition. TAMRA-labeled TCR probe fluorescence, biochemical. inhibition, % at 9.4 µM. 360,000 compounds, 0.37% hits; in the data active = inhibition above about 19%;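 note: recombinant mutant TCR 2C K166C tagged with TAMRA read by polarization; 0% = receptor in buffer alone and 100% = receptor with positive control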
PAFAH1B3 inh: PAFAH1B3 (human) inhibition; recombinant PAFAH1B3, FP-rhodamine probe, fluorescence polarization; inhibition, % at 3.39 µM; Q15102; 340,000 compounds, 0.28% hits;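 active = inhibition above the screen-wide average of all tested compounds plus 3 SD, cut at about 25% in these data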;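 note: 0% = enzyme with DMSO only and 100% = wells lacking PAFAH1B3 protein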
Starred values were filed as active, the others as inactive; x = not tested or not shown.

SMILES | PAFAH2 FP inh | pPAFAH FP inh | PAFAH1B2 FP inh | TCR-CD3 inh | PAFAH1B3 inh
C=CCN(c1ccccc1)S(=O)(=O)c1cccc(C(=O)Nc2nnc(SCC)s2)c1 | 4 | 34* | 11 | 1 | 0
COc1ccc(NC(=O)COC(=O)/C=C/c2ccccc2[N+](=O)[O-])cc1OC | 17 | 30* | 6 | -3 | 6
CC(OC(=O)CC(C)c1ccccc1)C(=O)Nc1ccc(Cl)cn1 (stereo not given) | 5 | x | 5 | 2 | 2
O=C(Cn1cc(SCc2ccc(F)cc2)c2ccccc21)N1CCOCC1 | 2 | 12 | 5 | -2 | 9
Cc1ccc(N2C(=O)c3cccc4c([N+](=O)[O-])ccc(c34)C2=O)c2cccnc12 | 1 | -2 | 7 | 9 | 24
O=S(=O)(NCCCc1ccccc1)c1ccc(Cl)cc1 | 8 | 16 | 26* | -1 | 1
COC/C=C/C1=CC2=CC(=O)C(C)(OC(=O)c3cnc4ccccc4n3)C(=O)C2=CN1c1ccc(CO)cc1 (stereo not given) | x | 39* | x | x | x
CC(C)(C)OC(=O)NCCCC1=CC2=CC(=O)C(C)(O)C(=O)C2=CO1 (stereo not given) | x | 32* | x | x | x
CCOC(=O)C1=CCC2C(=O)N(CC)C(=O)C12 (stereo not given) | x | x | x | 8 | x
O=S(=O)(NCCCc1ccccc1)c1ccc(F)c(F)c1 | 15 | 29* | 36* | 8 | -3
Cc1ccc(-c2ccc(/C=N/N=C3/NC(=O)C(CC(=O)O)S3)o2)c([N+](=O)[O-])c1 (stereo not given) | 6 | 18 | 5 | 3 | 0
O=C(c1cccc(S(=O)(=O)N2CCCC2)c1)N1CCOCC1 | 3 | 3 | 3 | -5 | 1
CCOc1ccc(S(=O)(=O)NCCC(=O)NCCOc2ccccc2)cc1 | -2 | 5 | 4 | 0 | -6
Fc1cccc(Cc2noc(CN3CCCCC3CCc3ccccn3)n2)c1 (stereo not given) | 1 | 5 | 3 | 10 | 7
CSc1ccc(C2C(C#N)=C(N)Oc3c2ccc(=O)c2c(C)oc(C)c32)cc1 (stereo not given) | 24 | 31* | 2 | 1 | 3
CC(C)C[C@H](NC(=O)c1nc[nH]c1C(=O)N[C@@H](CCCCNC(=O)OC(C)(C)C)C(=O)OC(C)(C)C)C(=O)OCc1ccccc1 | -15 | 5 | -2 | -2 | -5
NC(=O)c1nsc(C(=O)N(CC(=O)NC2CCCC2)c2cnc3ccccc3c2)c1N | x | 3 | x | x | x
O=C(CCN1C(=O)NC2(CCCC2)C1=O)Nc1ccc(-c2nc3ccccc3s2)cc1 | 7 | 8 | 3 | -7 | -2
Cc1c(C(=O)NCc2cccs2)sc(=O)n1Cc1ccc(S(=O)(=O)N(C)C)cc1 | x | x | x | 2 | x
Cc1ccc(OCCC(=O)OCC(=O)N2CCN(S(=O)(=O)c3ccc(Cl)cc3)CC2)cc1 | -6 | 16 | 28* | -4 | 4
CC(Cc1n[nH]c(=S)o1)c1ccccc1 (stereo not given) | 13 | 2 | 26* | 4 | 2
COc1ccccc1C(=O)OCC(=O)Nc1ccc(OC(F)F)cc1 | 48* | 28* | -2 | 6 | -6
O=C(Cn1c(-c2ccccc2)c[n+]2ccsc12)c1ccc(Br)cc1 | 1 | 4 | 4 | 8 | 0
O=c1/c(=C\c2cc([N+](=O)[O-])cc([N+](=O)[O-])c2O)sc2nc3ccccc3n12 | 14 | 26* | 4 | x | 1
CCCCS(=O)(=O)N1C2=NC(C(=O)OCC)=C(C(=O)OCC)C3N(Cc4ccc(Br)cc4)c4ccccc4[C@]23C[C@H]1C(=O)OC (stereo not given in full) | x | x | x | -8 | x
SMILES | PAFAH2 FP inh | pPAFAH FP inh | PAFAH1B2 FP inh | TCR-CD3 inh | PAFAH1B3 inh
Cc1ccc(C)c(N2CCN(C(=O)c3ccc(Cn4c(=S)[nH]c5ccc(N6CCOCC6)cc5c4=O)cc3)CC2)c1 | 4 | 27* | -4 | -12 | 2
COC(=O)C1(C(=O)OC)Cc2ccccc2N(S(=O)(=O)c2ccc(C)cc2)C1CC(C)=O (stereo not given) | x | x | x | 7 | x
CCOC(=O)C1=C(COC(=O)c2ccc([N+](=O)[O-])s2)NC(=O)NC1C (stereo not given) | 36* | 4 | 11 | -7 | 52*
CCOc1ncccc1C(=O)OCC(=O)NCc1ccc(C(=O)OC)cc1 | 6 | -4 | 1 | 3 | 1
CN(C)C=NC(=O)c1[nH]c2ccc(Cl)cc2c1-c1ccccc1 | 3 | 29* | -1 | -7 | -1
COC(=O)CCCC1=CC2=CC(=O)C(C)(OC(=O)C3CCCC3)C(=O)C2=CO1 (stereo not given) | 1 | 32* | 6 | x | -1
CCOc1cc(Br)cc(/C=C2\SC(=Nc3ccccc3)NC2=O)c1O | 12 | 25* | 6 | -11 | 7
COc1cccc(/C=C2/SC(=S)N(CC(=O)NNC(=O)c3ccccc3OC)C2=O)c1 | 3 | 8 | 3 | 17 | 4
N#Cc1c(Cl)nc(N/N=C/c2ccccc2)c(Cl)c1Cl | 0 | 29* | 0 | -7 | 1
Nc1ccc(O)c(-c2nc3ccccc3s2)c1 | 2 | 34* | 0 | 5 | 8
OC(c1ccccc1)(c1ccc(F)cc1)C(c1ccccc1)N1CCOCC1 (stereo not given) | -1 | 0 | 33* | x | 2
COc1cc(/C=N/NC(=O)c2cc(C3CC3)[nH]n2)ccc1O | 4 | 5 | 4 | -3 | 0
Cc1cc2ncn(S(=O)(=O)N3CCCCC3)c2cc1C | -8 | 6 | 25* | -7 | 1
CCOc1ccccc1-c1nc(CN2CCCN(C(=O)c3ccco3)CC2)c(C)o1 | 0 | 1 | 5 | 8 | 8
CCCCCCN(C(=O)CCCCCN1C(=O)NC(c2ccc(-c3ccccc3)cc2)C(C(=O)OCc2ccccc2)=C1C)C(C(=O)NCCCC)c1ccc(OCC(=O)OC)cc1 (stereo not given) | x | 19 | x | x | x
CCN(CC(=O)Nc1c(F)cccc1F)C(=O)c1ccc(Cl)c(S(=O)(=O)N2CCCCC2)c1 | 1 | -3 | 5 | -4 | 0
COC(=O)C1=C(C)N(C)C(=NCc2ccc3c(c2)OCO3)NC1c1ccccc1 (stereo not given) | x | x | x | 4 | x
Cc1cc(NC(=O)Cc2cn(C)c3ccccc23)ccc1Nc1cccnc1 | x | x | x | -6 | x
Cc1ccc(Cl)cc1NS(=O)(=O)Cc1ccccc1 | 6 | 30* | 3 | -11 | 1
CCN(CC)c1ccc(NC(=O)CSc2nc(C3CC3)nc3ccccc23)cc1C | 7 | 31* | 4 | 2 | 7
CCCCNC(=O)C1(C)CCN1C(=O)c1cccc2c1OCCO2 (stereo not given) | x | x | x | -3 | x
Cc1ccc(CS(=O)(=O)Cc2ccc(C(=O)NCc3ccco3)o2)cc1 | 3 | 34* | 1 | 4 | 0
CN1Cc2c(N3CCOCC3)nc3sc(C(=O)c4ccc(Br)cc4)c(N)c3c2CC1(C)C | x | 30* | x | -4 | x
O=C(CSC1CCc2ccccc21)NNC(=O)Nc1ccc(Cl)cc1 (stereo not given) | x | x | x | -1 | x
CSCC[C@H](NC(=O)[C@@H]1Cc2ccccc2CN1)C(=O)Nc1ccc2c(c1)OCO2 | 6 | 10 | 6 | -10 | 0
CCCCOC(=O)Oc1ccc2c(=O)c(Oc3cccc(C)c3)coc2c1 | 18 | 27* | 3 | 6 | 1
CCCCn1nc(NS(=O)(=O)c2cccc3nonc23)c2cc3cccc(C)c3nc21 | 15 | 32* | 11 | 13 | 12
NC(=S)N/N=C/c1ccc(-c2ccc(SC(F)F)cc2)o1 | -6 | 27* | 1 | -10 | -2

Assay outcomes: PubChem, The Scripps Research Institute Molecular Screening Center
